# Cardio protect – myocardial damage modulation in H9c2 cells. AID 588492. 360,000 tested, 0.63% active. protection from H2O2 cell death, % at 20 µM. H9c2 cardiomyocytes, H2O2 injury protection, ATPLite, 2 h;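 active means compounds giving at least 50% protection of heart cells from peroxide-induced death in the single-dose screen, raw or plate-pattern-corrected value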;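 further: 0% = DMSO wells with peroxide and 100% = DMSO wells without peroxide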
# MPTP inh – permeability transition pore inhibition. isolated mouse mitochondria, Ca2+ swelling absorbance, 30 min. inhibition, % at 10 µM. 360,000 tested, 1.4% active. AID 602449;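 active means inhibition of 50% or more, scaled per plate between neutral and stimulator controls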;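 further: 0% = DMSO wells given calcium and 100% = 1 mM EGTA wells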
# CR mimetic SO – caloric restriction mimetics inhibiting age-related superoxide in yeast; S. cerevisiae aged cells, superoxide DHE fluorescence; active compounds read low; superoxide response (% of plate mean), % at 10 µM; 330,000 tested, 0.18% active; AID 2690;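 active means superoxide response under a set limit, about three screen SD below normal, cut at about 65% in these data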;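 further: yeast aged for seven days with compound at 30 °C before DHE staining; 100% = average MFI of all compound-treated wells on the plate with controls excluded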
# SUMO Mot1 rescue – SUMOylation pathway inhibition by Mot1-301 growth rescue; S. cerevisiae Mot1-301 growth rescue, ATP luminescence, 38.5C; percent above DMSO median, 100 means doubled; 320,000 tested, 1% active; growth rescue, % at 18.8 µM;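 active means every valid replicate shows activation above 250% relative to neutral control wells; inactive means the rest, any valid replicate at or below 250%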;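 further: OY570 slx delta 5 strain wells were the positive control but not used for scaling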
# FAS TE block – inhibitors of human fatty acid synthase thioesterase domain | inhibition, % at 15 µM | recombinant FAS-TE, OMFH fluorogenic substrate, fluorescence endpoint | P49327 | AID 602261 | 360,000 tested, 0.67% active;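 active means compounds whose normalised, plate-corrected inhibition of enzyme fluorescence in the single-dose primary screen is 50% or more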;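 further: 0% = DMSO with enzyme and 100% = substrate without enzyme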
# aDG glyco up – alpha-DG glycosylation activation. 360,000 tested, 0.22% active. AID 624168. activation, % at 10 µM. Pro5-aDG cells, alpha-DG glycosylation AlphaScreen (IIH6); 0% Pro5, 100% B10-LARGE cell signal;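 active means activation of at least 8% versus controls, or a plate z-score of at least 8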;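 further: Pro5 are CHO cells carrying HIG-tagged alpha-DG that lacks glycosylation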
# FAS-TE inh conf – confirmation of human fatty acid synthase thioesterase inhibitors. shares compounds with FAS TE block. recombinant FAS-TE, OMFH fluorogenic substrate, fluorescence. inhibition, % at 15 µM. 2,300 tested, 45% active. AID 624325;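 active means compounds inhibiting the enzyme by at least 50% at 15 µM in any one of the replicates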;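 further: 0% = enzyme with DMSO only and 100% = wells lacking enzyme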
# Numbers without * were called inactive; / = no result shown. Rows were chosen to be rich in hits. Some 3.8% of all compounds tested hit in one or more screens of this group.
SMILES,Cardio protect,MPTP inh,CR mimetic SO,SUMO Mot1 rescue,FAS TE block,aDG glyco up,FAS-TE inh conf
O=C(C1CC(c2ccc(Cl)c(Cl)c2)=NO1)N1CCC2(CC1)OCCO2 (centres undefined),-3.7,0.8,100.3,6.2,56.7*,0.2,65.6*
O=C(N/N=C/c1c(O)n(CCC2=CCCCC2)c(=O)[nH]c1=O)c1ccccc1,36.6,1.9,107.0,11.5,11.5,-0.3,/
O=C(NCCN1CCC2(CC1)C(=O)NCN2c1cccc(F)c1)c1ccc2ccccc2c1,/,3.6,/,/,5.7,1.1,/
O=c1[nH]c2ccccc2n1C1CCN(C(c2cccc3ccccc23)c2nnnn2-c2ccc3c(c2)OCCO3)CC1 (centres undefined),26.6,-0.5,/,/,71.5*,-0.5,14.1
CCOC(=O)[C@]12Cc3cc(Cl)ccc3[C@H]1N(C1CCCCC1)C(=O)c1cc(OC)ccc12,/,-4.9,/,/,84.4*,-0.3,38.8*
CSCCC(c1nnnn1C1CCCCC1)N1CCC(n2c(=O)[nH]c3ccccc32)CC1 (centres undefined),24.9,-1.4,/,/,4.0,-0.4,/
CC1CC2CC(=O)CCC2(C)C2CCC3(C)C(O)CCC3C12 (centres undefined),3.6,0.5,/,/,1.3,-0.3,/
C=CCC1(CCCCC)C(=O)NC(=S)NC1=O,-3.2,-0.7,/,/,-1.2,0.0,/
N#Cc1ccc2nc(-c3ccc(CN4CCC(n5c(=O)[nH]c6ccccc65)CC4)cc3)c(-c3ccccc3)nc2c1,/,0.3,/,/,93.1*,-0.8,7.4
O=c1[nH]c(CN2CCNCC2)nc2ccccc12,43.6,-6.4,108.9,-3.3,-0.8,0.1,/
Cc1cccc(C)c1-n1nnnc1C(c1cccc2ccccc12)N1CCC(n2c(=O)[nH]c3ccccc32)CC1 (centres undefined),-9.8,1.4,/,/,85.5*,0.0,17.2
CCOC(=O)[C@]12Cc3ccccc3[C@H]1N(C(C)C)C(=O)c1ccccc12,/,-2.4,/,/,13.4,0.3,/
CCOC(=O)[C@]12Cc3ccc(C)cc3[C@H]1N(C1CCCCC1)C(=O)c1ccccc12,/,-1.6,/,/,79.8*,-0.2,23.5*
Cc1cccc(C)c1-n1nnnc1C(c1cccs1)N1CCC(n2c(=O)[nH]c3ccccc32)CC1 (centres undefined),-2.8,0.4,/,/,35.9,-0.2,/
O=c1[nH]c2ccccc2n1C1CCN(C(c2cc3ccccc3o2)c2nnnn2-c2ccc3c(c2)OCCO3)CC1 (centres undefined),30.3,-1.0,/,/,65.8*,-0.6,13.2
COC(=O)C(O)(c1ccc(N=Cc2ccccc2O)c(C)c1)C(F)(F)F (centres undefined),12.9,0.1,75.7,0.2,-10.3,-0.1,/
COc1c(C)cc(C(=O)C2CCCN(Cc3cnc(C)s3)C2)cc1C (centres undefined),-2.0,1.2,115.6,279.5,10.0,0.2,/
CCOC(=O)[C@]12Cc3cc(C)ccc3[C@H]1N(C1CCCCC1)C(=O)c1ccccc12,/,-0.5,/,/,81.9*,-0.3,33.1*
CCOC(=O)[C@]12Cc3c(cc(OC)c(OC)c3OC)[C@H]1N(C1CCCCC1)C(=O)c1ccccc12,/,-3.3,/,/,81.4*,-0.2,61.8*
CCOC(=O)[C@]12Cc3ccc(C)cc3[C@H]1N(C1CCCCC1)C(=O)c1cc(OC)ccc12,/,-5.2,/,/,76.7*,-0.1,27.9*
COc1ccc(C(c2nnnn2-c2ccc(OC)cc2)N2CCC(n3c(=O)[nH]c4ccccc43)CC2)cc1 (centres undefined),19.7,-0.7,/,/,25.4,-0.8,/
CCCCCN1C(=O)c2cc(OC)ccc2[C@@]2(C(=O)OCC)Cc3cc(OC)ccc3[C@@H]12,/,-2.4,/,/,51.6*,0.2,39.9
O=c1[nH]c2ccccc2n1C1CCN(C(CCc2ccccc2)c2nnnn2C2CCCCC2)CC1 (centres undefined),9.1,1.7,/,/,55.0*,-0.5,19.0
CCCNC(=O)N1[C@H]2CC[C@@H]1C(C(=O)OC)=C(c1ccc(C(C)=O)cc1)C2,-6.6,1.1,109.2,5.1,-13.7,0.1,/

# Source: PubChem (several laboratories)
